AmpC detergent – inhibitors of E. coli AmpC beta-lactamase with detergent; P00811; AmpC hydrolysis of nitrocefin, absorbance 480 nm, 0.01% Triton; Potency, µM (titrated, usually from 114 µM), without a hit: top-dose activity change, negative = inhibition, most hits filed as inhibitors; hit rate 0.041% among 370,000;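 note: 0% = no-compound wells and -100% = no-enzyme wells; nearly all actives have a fitted effect of over 25% in size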
Target sequence (P00811 whole entry, looked up): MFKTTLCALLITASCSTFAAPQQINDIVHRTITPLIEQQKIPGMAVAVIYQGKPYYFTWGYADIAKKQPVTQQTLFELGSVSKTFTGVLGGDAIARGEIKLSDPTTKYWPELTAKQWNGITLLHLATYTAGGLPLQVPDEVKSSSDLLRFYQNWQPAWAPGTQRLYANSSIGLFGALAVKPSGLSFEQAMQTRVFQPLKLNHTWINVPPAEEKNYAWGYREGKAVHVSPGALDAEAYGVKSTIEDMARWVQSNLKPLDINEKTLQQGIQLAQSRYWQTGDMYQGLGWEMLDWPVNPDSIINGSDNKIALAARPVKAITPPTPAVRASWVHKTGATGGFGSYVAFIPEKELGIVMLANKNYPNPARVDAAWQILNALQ
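AmpC (5.3 nM in the dispensed reagent) in 20 mM phosphate pH 7.0 with 0.01% (detergent screen) or 0.0001% Triton X-100 was preincubated with compounds for 15 min at room temperature. Nitrocefin was then added from an 800 uM solution, and hydrolysis was followed at 480 nm.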
AmpC inh no detg – inhibitors of E. coli AmpC beta-lactamase without detergent. P00811. AmpC nitrocefin hydrolysis, absorbance 480 nm, 0.0001% Triton. Potency, µM (doses to about 57.1 µM), for inactives: top-dose activity change, negative = inhibition, actives largely listed as inhibitors. hit rate 0.52% among 330,000. AID 485341;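 note: plate controls were no compound for no effect and no enzyme for full effect; nearly all actives have a fitted effect of over 20% in size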
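AmpC (5.3 nM in the dispensed reagent) in 20 mM phosphate pH 7.0 with 0.01% (detergent screen) or 0.0001% Triton X-100 was preincubated with compounds for 15 min at room temperature. Nitrocefin was then added from an 800 uM solution, and hydrolysis was followed at 480 nm.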
RE007 growth inh – less growth of the S. pombe RE007 Vpr strain; S. pombe RE007 Vpr strain, BacTiter-Glo ATP luminescence, 24 h; Potency, µM (series often up to 92.2 µM), inactives show at the top dose activity change, negative = less growth, actives largely listed as inhibitors; hit rate 0.21% among 360,000; active = well fitted falling curve with a large enough effect; inconclusive = small, poorly fitted or top-dose-only effect; inactive = no such curve, though single readings can be large or run the other way; note: nearly all actives have a fitted effect of over 50% in size
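Fission yeast strain RE007, carrying one chromosomally integrated HIV-1 vpr copy, was seeded at OD 0.01 in PMG+AL medium with 23 nL pinned compound. After 24 h at 30 °C and 99% humidity, viability was read by BacTiter-Glo luminescence.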
AMA1-RON2 inh – disrupts binding of P. falciparum AMA1 to RON2. AlphaScreen AMA1-biotinylated RON2 peptide binding. Potency, µM (highest dose often 58.2 µM), for inactives: at the highest dose activity change, negative = inhibition, most hits filed as inhibitors. hit rate 0.2% among 360,000;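 note: 0% = vehicle wells and -100% = peptide control; nearly all actives have a fitted effect of over 45% in size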
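AMA1 (3D7) with his tag at 25 nM final met compounds first, then biotinylated RON2 peptide at 25 nM; detection used donor plus acceptor beads, 10 µg/mL apiece, read by AlphaScreen after 30 min at room temperature.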
* = called active by the depositor; ? = inconclusive; nt = not tested or not shown; [ ] = dose if it differs, or a comment. A selection: hits, their analogues and other compounds. The true share with any hit is near 0.79%. Unless noted, calls come from the whole dose curve; as a rule, active = well fitted curve in the direction sought with a large enough effect; inconclusive = small, poorly fitted or top-dose-only effect, or another doubt; inactive = no such curve, though single readings can be large; an effect the other way counts as inactive or inconclusive. Unless noted, % is set by controls: 0 for no effect and ±100 for the full control effect; potency is the fitted concentration of half-maximal effect.

SMILES	AmpC detergent	AmpC inh no detg	RE007 growth inh	AMA1-RON2 inh
COc1cc(OC)c2cc(C(=O)N/N=C/c3cccc(OC)c3O)[nH]c2c1	-5.1%	0.398µM*	4.3%	99.4%
COC(=O)c1cc2oc3ccccc3c2n1Cc1cc(C)ccc1C	2.7%	nt	nt	nt
Cc1cc2nnc(SCC(=O)Nc3ccc(F)c(Cl)c3)n2c2ccccc12	1.8%	nt	nt	nt
COc1ccc(C2c3c(n(C)c4ccccc34)C(=O)N2CC(=O)Nc2cccc(F)c2)cc1 (configuration not stated)	-1.0%	nt	nt	nt
COc1ccccc1NC(=O)Nc1ccc2c(c1)CCC2	-1.9%	10µM*	-20.0%	-1.1%
CCCn1c(=NC(=O)c2cc3ccccc3o2)c(C(=O)OCC)cc2c(=O)n3ccccc3nc21	5.0%	nt	nt	nt
COc1ccc(N/N=C(/C(C)=O)N2CCCc3ccccc32)cc1	-4.7%	-9.9%	63.1%	15.8µM*
CN(c1ccc(Cl)cc1)c1cc(=O)n(C)c2ccccc12	?	34.2%	?	4.8%
COc1ccc(CN2CCC(N3CC(C)OC(C)C3)CC2)c(OC)c1OC (configuration not stated)	?	-10.5%	-2.2%	12.6µM*
O=C(NCc1cccnc1)c1cccc(C(F)(F)F)c1	-0.6%	0.316µM*	6.6%	3.2%
COc1ccc(NC(=O)c2cccn2-c2nnc(N3CCCCC3)s2)cc1	-0.1%	nt	nt	nt
Cc1ccc(CN2CCN(/N=C/c3ccc(C)s3)CC2)cc1	?	-28.9%	-1.1%	25.1µM*
CCOC(=O)c1ccc(NC(=O)Nc2ccc3snnc3c2)cc1	-2.5%	nt	nt	nt
Cc1ccc(NC(=O)CC2SC3=NCCN3C2=O)cc1 (configuration not stated)	-2.9%	-38.9%	5.01µM*	-11.7%
O=C(COC(=O)c1ccc(NS(=O)(=O)c2cccs2)cc1O)NCc1ccccc1	2.4%	-23.7%	5.0%	-11.5%
CCOC(=O)c1cc(C(=O)c2cc(Cl)ccc2O)coc1=N	-3.2%	5.01µM*	23.3%	6.1%
Cc1cccc(C(C)C)c1NC(=O)COC(=O)c1cccc(S(=O)(=O)N2CCc3ccccc3C2)c1	-6.4%	7.94µM*	-16.5%	-8.0%
O=[N+]([O-])c1c(Nc2ccccn2)cc(Cl)c2nonc12	-11.1%	-14.4%	8.91µM*	-17.8%
COc1ccc2nc3oc(C(=O)Nc4cccc(C(F)(F)F)c4)cc3cc2c1	1.7%	nt	nt	nt
CC(C)(C)C(=O)Nc1nc2cc3c(cc2s1)OCO3	6.8%	-15.2%	0.0%	?
CC(C)=C1C2CCC1C1C(=O)N(c3ccc4c(c3)OCO4)C(=O)C21 (configuration not stated)	-1.7%	-50.6%	nt	-3.0%
O=C(CCN1CCOCC1)c1ccc(Br)cc1	-7.9%	-22.1%	31.6µM*	18.4%
CCCCCCCCCCCCCCCC[N+](C)(C)CC	-10.7%	172.3%	?	4.8%
Cc1sc2nc(CN(C(=O)NC3CCCCC3)C3CCCC3)[nH]c(=O)c2c1C	5.7%	-26.1%	1.6%	40.2%
COc1cc2c(cc1OC)C(c1ccc(-c3ccc(Cl)c(Cl)c3)o1)=NCC2	3.0%	75.5%	31.6µM*	-26.9%
SMILES	AmpC detergent	AmpC inh no detg	RE007 growth inh	AMA1-RON2 inh
O=C(Cn1c(=O)ccc2cc(S(=O)(=O)N3CCCC3)ccc21)Nc1ccccc1	-3.7%	nt	nt	nt
O=C1CC(N2CCC(c3nc4ccccc4[nH]3)CC2)C(=O)N1c1ccccc1F (configuration not stated)	0.0%	-14.7%[2.29 µM]	35.5µM*	-16.6%
COc1ccc(OC)c2sc(NC(=O)c3ccc(S(=O)(=O)N4CCOCC4)cc3)nc12	?	7.08µM*	3.7%	-4.3%
Cc1ccccc1C(=O)OC1OC(=O)C(Cl)=C1N1CCOCC1 (configuration not stated)	3.98µM*	2.82µM*	-10.3%	0.0%
Cc1cccc(/C=C/C(=O)c2ccc([N+](=O)[O-])o2)c1	0.3%	-11.5%	7.0%	-4.3%
C/C(=N\NC(=O)c1cc2ccccc2cc1O)c1ccccn1	-2.5%	-52.4%	-11.9%	59.6%
c1cncc(-c2nnc(-c3cccnc3)nn2)c1	-13.8%	-9.4%	22.4µM*	2.1%
CN1C(=O)Cc2cc(S(=O)(=O)CCC(=O)N3CCN(c4cccc(Cl)c4)CC3)ccc21	1.5%	nt	nt	nt
Cc1ccccc1-c1nc(SCC(=O)NCc2ccc(F)cc2)c2c(=O)n(C)c(=O)n(C)c2n1	-6.3%	nt	nt	nt

Screens from PubChem.
